# Screening results (PubChem)
# A selection: hits, their analogues and other compounds. The true share with any hit is near 7.5%.
# FLuc modulator: inhibits or activates purified firefly luciferase, miR-21 counter-screen; purified FLuc, Km substrates, luminescence inhibition; P08659; Potency, µM (doses to about 57.5 µM), for the others: at the highest dose activity change, negative = inhibition, actives largely listed as inhibitors; 360,000 tested, 6.9% active;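 further: plate controls were vehicle for no effect and reference inhibitor for full effect; nearly all actives have a fitted effect of over 55% in size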
# Target sequence (P08659 whole entry, looked up): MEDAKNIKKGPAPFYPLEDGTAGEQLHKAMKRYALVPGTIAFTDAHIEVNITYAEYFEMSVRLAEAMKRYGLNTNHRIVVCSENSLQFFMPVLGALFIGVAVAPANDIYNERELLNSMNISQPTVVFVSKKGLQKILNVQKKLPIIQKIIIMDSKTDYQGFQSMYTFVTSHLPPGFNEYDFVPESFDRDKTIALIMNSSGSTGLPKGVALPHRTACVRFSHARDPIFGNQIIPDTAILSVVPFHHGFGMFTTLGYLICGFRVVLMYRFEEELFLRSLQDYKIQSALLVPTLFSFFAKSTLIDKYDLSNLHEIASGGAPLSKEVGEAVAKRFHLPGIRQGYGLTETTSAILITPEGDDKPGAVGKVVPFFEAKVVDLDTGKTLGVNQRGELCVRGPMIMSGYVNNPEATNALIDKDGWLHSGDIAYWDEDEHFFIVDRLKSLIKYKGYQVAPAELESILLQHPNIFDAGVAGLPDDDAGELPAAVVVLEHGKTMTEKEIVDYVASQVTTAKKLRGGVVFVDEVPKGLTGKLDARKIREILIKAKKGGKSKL
#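 Purified P. pyralis luciferase, 10 nM final, with Km-level 10 uM D-luciferin and 10 uM ATP in 50 mM Tris acetate pH 7.5, 10 mM Mg acetate, 0.01% Tween-20, 0.05% BSA; 6-point qHTS titration about 60 µM downward; luminescence read.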
# NPC1 promoter act: NPC1 promoter activation. 320,000 tested, 2.4% active. Huh7 NPC1 promoter luciferase reporter, 24 h. Potency, µM (doses to about 9.22 µM), inactives show top-dose activation, most hits filed as activators; further: % of control where 0% means no effect; nearly all actives have a fitted effect of over 60% in size
#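 Luminescence from an NPC1 promoter-driven luciferase reporter in stably transfected Huh7 cells was measured after 24 h compound treatment at 37 °C, followed by 10 min ambient incubation with luciferase detection reagent.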
# KinaseGlo FLuc: counter-screen: inhibitors of Kinase-Glo firefly luciferase; Kinase-Glo luciferase, ATP luminescence, 8 min; Potency, µM (titrated, usually from 38.3 µM), inactives show at the highest dose activity change, negative = inhibition, most hits filed as inhibitors; 200,000 tested, 0.28% active; further: on the % scale 0 is the no-effect control and ±100 the full control effect; nearly all actives have a fitted effect of over 60% in size
#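 Compounds were added to a substrate mix at pH 7.2 (50 mM imidazole, 10 uM ATP, within the enzyme's linear range), followed by Kinase-Glo detection reagent; luminescence was measured after 8 minutes at ambient temperature.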
# SMN2 splice enh: increases expression of the SMN2 splice variant; HEK293 SMN2-luciferase splicing reporter, luminescence, 30-36 h; Potency, µM (top dose mostly 46.1 µM), without a hit: top-dose activity change, positive = activation, hits mostly activators; 210,000 tested, 2.8% active; AID 1458; further: % of control where 0% means no effect; nearly all actives have a fitted effect of over 55% in size
#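 qHTS luciferase splicing reporter: luminescence rises when SMN2 exon 7 is included in transfected HEK293 cells. Compound exposure lasted 30-36 h at 37C, with 4.5 mM final sodium butyrate as control, followed by a ONE-Glo read.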
# ELG1 genotoxic: induces genotoxicity in HEK293T cells with luciferase-tagged ELG1; AID 504466; Potency, µM (titrated, usually from 46 µM), without a hit: top-dose activity change, positive = activation, hits mostly activators; HEK293T ELG1-luciferase reporter, luminescence, 16 h; 330,000 tested, 1.3% active; further: % of control where 0% means no effect; nearly all actives have a fitted effect of over 60% in size
#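 After overnight (16 hr) compound treatment at 37 °C, ELG1-luciferase HEK293T cells were lysed with ONE-Glo; luminescence quantified 30 min later at room temperature.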
# Rab9 promoter act: Rab9 promoter activation; AID 485297; Potency, µM (series often up to 9.22 µM), for the others: at the top dose activation, negative = inhibition, most hits filed as activators; 320,000 tested, 2.8% active; Huh7 Rab9 promoter-luciferase reporter, luminescence, 24 h; further: % of control where 0% means no effect; nearly all actives have a fitted effect of over 60% in size
#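 Luminescence read-out: Huh7 cells stably expressing Rab9-luciferase, treated 24 h with compound at 37 °C, then lysed with luciferase reagent for 10 min at ambient before reading.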
# Active calls of the source: *; ? = inconclusive; . = no result given; [ ] = dose if it differs, or a comment. The call rests on the fitted dose curve; in most records, active means well fitted curve in the direction sought with a large enough effect; inconclusive means small, poorly fitted or top-dose-only effect, or another doubt; inactive means no such curve, though single readings can be large; an effect the other way counts as inactive or inconclusive. Potency means the concentration at half of the fitted maximal effect.
SMILES,FLuc modulator,NPC1 promoter act,KinaseGlo FLuc,SMN2 splice enh,ELG1 genotoxic,Rab9 promoter act
CCOc1ccccc1C(=O)N/N=C/c1c[nH]c2ccccc12,?,-9.1%,4.0%,-4.1%,0.4%,0.4%
O=C(N/N=C/c1cn(-c2cccs2)nc1-c1ccccc1)c1ccc(O)cc1,4.26µM*,7.0%,-20.1%,?,-19.1%,3.6%
Cc1cc(C)c2sc(N3CCN(C(=O)c4ccc(N(C)C)cc4)CC3)nc2c1,-14.9%,.,.,.,.,.
COc1ccccc1NC(=O)c1cc2ccc(O)cc2o/c1=N\O,5.36µM*,0.6%,-7.1%,9.6%,3.0%,-2.2%
Cc1nc(NC(=O)c2csc3ccccc23)sc1C,0.849µM*,?,-1.0%,7.94µM*,?,1.26µM*
CN(C)Cc1ccccc1-c1cncnc1NCc1cccs1,.,.,1.5%,-11.9%,.,.
CC1(C(=O)Nc2nc3ccccc3s2)CC1(Br)Br (stereo unspecified),21.3µM*,?,.,.,?,?
Cc1cccc(-c2cc3nc4c(c(N5CCOCC5)n3n2)CCCC4)c1,2.39µM*,?,-6.7%,-19.3%,?,?
Cc1ccccc1-c1nc(CS(=O)(=O)CC(=O)Nc2c(C)cccc2C)c(C)o1,-8.4%,.,.,-12.5%,.,.
O=C(c1cc(-c2ccccc2O)on1)N1CCCCCC1,10.7µM*,?,.,.,23.1µM*,?
CCOC(=O)CN1C(=O)S/C(=C/c2ccc3c(c2)n(C)c(=O)n3C)C1=O,?,0.0%,0.6%,15.8µM*,20.6µM*,-4.8%
COc1cccc2c1C(=O)c1ccc3ccccc3c1C2=O,1.9µM*,17.8%,10.4%,15.8µM*,12.6µM*,?
Nc1nnc(-c2ccc(Cl)cc2Cl)s1,12µM*,25.3%,0.8%,.,?,?
COc1ccc(NC(=S)NC(=O)CC(C)C)c(OC)c1,13.5µM*,14.1%,-2.1%,20.1%,6.5%,13.8%
Cc1ccc(C)c(NC(=O)CSc2nnc(-c3ccccc3)n2N)c1,1.9%,1.1%,-2.4%,-13.3%,-6.1%,-8.8%
O=C(Nc1ccc2oc(-c3cccnc3)nc2c1)c1ccc2c(c1)OCCO2,2.39µM*,11.0%,-4.5%,.,?,29.2%
Cc1c(C(=O)N(C)Cc2nc3ccccc3c(=O)[nH]2)oc2ccccc12,.,.,.,.,0.3%,.
COc1ccccc1C1=NOC(CN2C(=O)c3ccccc3S2(=O)=O)C1 (stereo unspecified),8.49µM*,2.82µM*,.,.,?,3.98µM*
COc1ccc2nc(-n3c(O)c(C4=c5ccccc5=NC4=O)[nH]c3=S)sc2c1,10.7µM*,-2.6%,-8.8%,-11.0%,-1.0%,-5.0%
Cc1ccnc2ccc(-c3nc4ccccc4o3)cc12,5.36µM*,?,-13.0%,17.8µM*,?,3.55µM*
COc1ccccc1OCc1cc(-c2ccccc2)no1,9.53µM*,3.55µM*,-1.6%,12.6µM*,?,2.51µM*
Cc1cc(NS(=O)(=O)c2ccc(NC(=O)CSc3nc4ncccc4[nH]3)cc2)nc(C)n1,-4.1%,-1.6%,.,.,4.0%,0.2%
CC1CCc2[nH]c3ccc(C(=O)NCC4CCCO4)cc3c2C1 (stereo unspecified),9.53µM*,23.3%,.,.,7.9%,?
O=S(=O)(NC[C@@H]1CCC[C@H](CNS(=O)(=O)c2c(F)cccc2F)C1)c1ccc2c(c1)OCCO2,0.2%,-1.8%,.,.,.,1.0%
NNC(=O)c1cc(-c2cccs2)nc2ccccc12,-19.3%,-1.5%,.,.,-1.4%,-2.7%
SMILES,FLuc modulator,NPC1 promoter act,KinaseGlo FLuc,SMN2 splice enh,ELG1 genotoxic,Rab9 promoter act
COc1ccc2sc(NC(=O)CC(C)C)nc2c1,10.7µM*,?,-4.0%,?,18.4µM*,4.47µM*
COc1ccc(-c2cc3nc4n(c(=O)c3s2)CCCCC4)cc1,1.35µM*,0.631µM*,.,.,2.59µM*,0.708µM*
CCOC(=O)c1ccccc1NC(=O)NCc1c(-n2cccc2)sc2c1CCCC2,-13.6%,.,.,.,.,.
Cc1ccc2nc(-c3cc(-c4ccccc4)no3)cn2c1,0.213µM*,0.794µM*,.,.,0.259µM*,0.251µM*
Clc1ccc(CCNc2nc3ccccc3s2)cc1,?,-0.6%,-1.9%,-2.1%,3.0%,3.1%
Cn1c(=O)c2c(nc(NCc3ccccc3)n2Cc2ccc(Cl)c(Cl)c2)n(C)c1=O,0.4%,.,.,-5.4%,.,.
COC(=O)c1ccc(NC(=O)c2ccc(NS(=O)(=O)c3cccc4cccnc34)cc2)cc1,16.9µM*,0.8%,.,.,4.4%,1.1%[1.84 µM]
Nc1nc(N)nc(-c2ccccc2)n1,-1.7%,0.0%,-2.5%,6.1%,0.4%,2.4%
CCOC(=O)c1ccc(-c2ccc3c(c2)CCC3)nc1C,1.51µM*,1.58µM*,.,.,3.66µM*,1µM*
COc1ccc(NC(=S)N2CCCC(c3nc4ccc(C)cc4[nH]3)C2)c(OC)c1 (stereo unspecified),13.5µM*,-7.8%,0.7%,.,-1.7%,-7.7%
O=C(CSc1nc2c(c(=O)[nH]1)CN(Cc1ccc3c(c1)OCO3)CC2)Nc1ccc(F)c(F)c1,-1.4%,.,.,.,.,.
CC(=O)c1cccc(Nc2cc(C)nc3nc(-c4ccccc4C)nn23)c1,19µM*,.,.,2.5%,.,.
Cc1nnc(NC(=O)c2cccc(F)c2)s1,?,1.9%,-5.2%,10.2%,13.7%,0.8%
C/C(=C\c1ccccc1)C(=O)Nc1cc(C)on1,15.1µM*,19.6%,-5.1%,-33.1%,?,?
CCSc1nc2c(cnn2-c2ccccc2)c(=O)n1N,13.5µM*,2.24µM*,.,.,?,1.26µM*
NC(=O)c1cc2c3ccccc3ccn2c1-c1ccccc1,21.3µM*,-2.1%,.,.,11.6µM*,-15.2%
